Measurements reported in PubChem BioAssay (NCI).
Compounds without any hit were thinned out: in the full panel of roughly 79,000, 15% have a hit. The source made the active and inactive calls. Cut-off read from the data, not from the text of the source: active = growth inhibition above about 70%; inactive = the rest.

How the values were obtained:
[1] = NCI Yeast Anticancer Drug Screen. Data for the rad50 strain (AID 155);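 note: 0% = growth of vehicle-only cultures of the same strain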; details: S. cerevisiae rad50 strain growth inhibition; at 50.0 µM; hits give high values
In short: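 Genetically altered yeast (DNA repair pathway); compound treatment; growth inhibition vs vehicle ctrl.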

[2] = NCI Yeast Anticancer Drug Screen. Data for the mec2-1 strain (AID 157); details: S. cerevisiae mec2-1 strain, at 50.0 µM, hits give high values
In short: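 Each compound was tested on mec2-1 yeast, a strain altered in DNA damage repair or cell cycle control. Growth inhibition is reported relative to vehicle.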

[3] = NCI Yeast Anticancer Drug Screen. Data for the sgs1 mgt1 strain (AID 161);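 note: 0% = growth of cultures given vehicle only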; details: S. cerevisiae sgs1 mgt1 strain, at 50.0 µM, hits give high values
In short: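 Genetically altered yeast, compound exposure, growth inhibition relative to vehicle.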

[4] = NCI Yeast Anticancer Drug Screen. Data for the cln2 rad14 strain (AID 165);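 note: 0% = growth equal to vehicle treated cultures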; details: S. cerevisiae cln2 rad14 strain, at 50.0 µM, hits give high values
In short: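 Test compounds were added to cln2 rad14 yeast cultures; inhibition of growth was then determined by comparison with vehicle treatment.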

[5] = NCI Yeast Anticancer Drug Screen. Data for the bub3 strain (AID 167); details: S. cerevisiae bub3 mutant strain, at 50.0 µM, hits give high values
In short: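 Yeast carrying a defined mutation is treated with each compound, and growth is compared with that of vehicle-exposed cells to give inhibition.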

[6] = NCI Yeast Anticancer Drug Screen. Data for the mlh1 rad18 strain (AID 175); details: S. cerevisiae mlh1 rad18 strain growth inhibition; at 50.0 µM; hits give high values
In short: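 Inhibition values reflect reduced growth of mutant yeast versus vehicle-treated controls following compound exposure; the mutations affect DNA damage repair.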

Measured: growth inhibition

Cc1ccc(S(=O)(=O)/N=C2\CCN(S(=O)(=O)c3ccccc3)N2S(=O)(=O)c2ccc(C)cc2)cc1
inactive: [1] 17.6% | [2] 15.5% | [3] 14.3% | [4] 9.85% | [5] 11.8% | [6] 46.5%

CCOC(=O)C(=CN1CCCCCC1)C(=O)OCC
inactive: [1] 19.8% | [2] 13.2% | [3] 13.2% | [4] 6.1% | [5] -0.25% | [6] 32.5%

COC(=O)C(=C/c1ccc(OC)cc1)/C(C(=O)O)=C(/C)c1ccccc1
inactive: [1] 9.9% | [2] 17.1% | [3] -14.2% | [4] -11.2% | [5] -18.6% | [6] -9.8%

CC1C(c2ccccc2O)c2cc3c(cc2OC1N1CCCC1)OCO3 (stereo not given)
inactive: [1] 45.9% | [2] 38.8% | [3] 58.5% | [4] 59.6% | [5] 47.4% | [6] 58.3%

CC(=O)NN(C)C(C)=O
inactive: [1] 6% | [2] 27.3% | [3] -4.2% | [4] 12.4% | [5] 15.9% | [6] 10.5%

Cn1c(=O)c2[nH]c(CCNC(=O)c3ccccc3)nc2n(C)c1=O
inactive: [1] 2.05% | [2] -9.75% | [3] -30.2% | [4] -38.5% | [5] -40.8% | [6] -9.95%

CS(=O)(=O)OCCCCCCCCCCCC1C=CCC1 (stereo not given)
inactive: [1] 10.3% | [2] -32.4% | [3] 5.15% | [4] 11.8% | [5] -8.25% | [6] 3.1%

CCCCCCCC/C=C\CCCCCCCC(=O)Cl
inactive: [1] -19% | [2] -33.8% | [3] -14% | [4] -55.9% | [5] -8.85% | [6] -23.1%

OCCCNc1nc2cc(Br)ccc2c2ccc(Br)cc12
inactive: [1] 47.6% | [2] 4.75% | [3] 23.9% | [4] -3.65% | [5] 0.1% | [6] 19.1%

COc1ccc(CN2C(=S)SC(c3ccc(Cl)cc3)N2c2ccc(OC)cc2)cc1 (stereo not given)
inactive: [1] -25.1% | [2] -19.6% | [3] -9.2% | [4] -37% | [5] -1.35% | [6] -19.8%

NC(CC1C(=O)Nc2ccccc21)C(=O)O (stereo not given)
inactive: [1] -32.5% | [2] -14.9% | [3] -11.3% | [4] -60.6% | [5] -0.8% | [6] -8.9%

COc1ccc(C2(O)c3ccccc3C(=O)c3ccc(OC)cc32)cc1 (stereo not given)
inactive: [1] -3.15% | [2] -10.6% | [3] 4.15% | [4] 14.8% | [5] -11.1% | [6] -10.5%

CN1CCCC2C(c3ccccc3)C(C3=NCCCC3)C(c3ccccc3)CC21 (stereo not given)
inactive: [1] -18.9% | [2] -3.2% | [3] -23.1% | [4] -28.6% | [5] -64.9% | [6] -60.4%

COc1c(C)cc(-c2cc(C)c(OC)c(C)c2)cc1C
inactive: [1] -3.45% | [2] 8.05% | [3] 1.7% | [4] 9.4% | [5] -8.8% | [6] -3.55%

CSc1ncc2c(n1)-c1ccccc1OC2N1CCCCC1 (stereo not given)
inactive: [1] 9.8% | [2] 13.7% | [3] 7.4% | [4] -3.45% | [5] 23.4% | [6] 38.7%

COC(=O)CC1(O)C=C(C)C(=O)c2ccccc21 (stereo not given)
inactive: [1] 4.9% | [2] -5.7% | [3] -19.2% | [4] -19% | [5] 25.2% | [6] -11.2%

CCCCOC(=O)C(C)OP(=O)(OC(C)C(=O)OCCCC)OC(C)C(=O)OCCCC (stereo not given)
inactive: [1] -19.4% | [2] -5% | [3] 9.5% | [4] -26.1% | [5] -0.3% | [6] 16.2%

COc1ccc(-c2cc(=O)c3cc(C)c(C)c(C(=O)O)c3o2)cc1
inactive: [1] -10.5% | [2] -2.95% | [3] -5.4% | [4] 10.8% | [5] -8.7% | [6] 0.75%

O=NN(Cc1ccc(Cl)cc1)NC1=NCCN1
inactive: [1] 5.55% | [2] 14.3% | [3] 3.75% | [4] -3.65% | [5] 15.2% | [6] 29.6%

CC(=O)N(C)c1ccc(NC(=S)NC(=O)c2cccc([N+](=O)[O-])c2)cc1
inactive: [1] 3.55% | [2] 21.6% | [3] 6.9% | [4] -4.15% | [5] 27.5% | [6] 7.05%

Oc1cc2oc3cc(O)c(O)cc3c2cc1O
inactive: [1] 7% | [2] 10.4% | [3] 9.85% | [4] 35.4% | [5] 6.1% | [6] 23.9%

c1ccc(CNC(Cc2ccccc2)c2ccc(OCc3ccccc3)cc2)cc1 (stereo not given)
inactive: [1] -15.2% | [2] -17.6% | [3] 4% | [4] 11.8% | [5] -10.2% | [6] -10.6%

Cc1cc2cc3oc(C)cc3cc2o1
inactive: [1] 6.3% | [2] -6.45% | [3] -7.8% | [4] -45.6% | [5] -0.8% | [6] 3.25%

CCCCCc1cc(O)cc2c1Oc1cc(O)cc(C(=O)CCCC)c1C(=O)O2
inactive: [1] 4% | [2] -17.2% | [3] 8.6% | [4] -9.9% | [5] -9.4% | [6] -14.2%

O=[N+]([O-])c1ccc(N=NNc2ccc([N+](=O)[O-])cc2)cc1
inactive: [1] 4.5% | [2] -13% | [3] -2.05% | [4] -38.1% | [5] -2.95% | [6] 5.4%

c1ccc(C2=NCCN2)nc1
inactive: [1] 8.1% | [2] 0.9% | [3] -5.7% | [4] -1.15% | [5] 0.65% | [6] 6.55%

N#CC1=C(N)N(c2ccccc2)C(c2ccccc2)C1(C#N)C#N (stereo not given)
inactive: [1] 6.45% | [2] 14.2% | [3] -8.3% | [4] -4.9% | [5] -22.9% | [6] -4.75%

Cc1cc(C)c(C(=O)c2ccccc2C)c(C)c1
inactive: [1] 21.3% | [2] -1% | [3] -0.35% | [4] -23.5% | [5] 11.3% | [6] 15.7%

OCc1ccc2[n+](c1)CCC1c3ccccc3NC21 (stereo not given)
inactive: [1] -8.35% | [2] -8.75% | [3] -18.6% | [4] -8.4% | [5] -26.3% | [6] -6.45%

CC(C)c1cc(C(C)C)c(Cc2c(C(C)C)cc(C(C)C)cc2C(C)C)c(C(C)C)c1
inactive: [1] 15% | [2] 14.2% | [3] 0.3% | [4] 0.55% | [5] -2% | [6] 20.3%

CCOC(=O)C(NC(=S)Cc1ccccc1)C(=O)OCC
inactive: [1] 10.1% | [2] -2.85% | [3] -4.8% | [4] -5.7% | [5] 9.75% | [6] -0.35%

CCCCCN1C(=O)N=NC1=S
inactive: [1] 4.65% | [2] 8.15% | [3] 19.2% | [4] 2.7% | [5] -13.8% | [6] -2.5%

Nc1nc(N)c2c(n1)Nc1ccc(Cl)nc1S2
inactive: [2] 69.3% | [4] 52.2%
active: [1] 94.2% | [3] 89.1% | [5] 81.1% | [6] 93.8%

C/C(=C\c1ccccc1)C(=O)c1ccccc1
inactive: [1] -0.45% | [2] 3.85% | [3] 1.3% | [4] -3.15% | [5] 3.45% | [6] 20%

COC(=O)CNC(=O)Nc1cc(N2C(=O)ON3C2C(C)(C)N(O)C3(C)C)ccc1C (stereo not given)
inactive: [1] 2.95% | [2] 13.8% | [3] 16.9% | [4] 20.6% | [5] 15.2% | [6] -22.6%

CC(=O)c1ccc(N2CCCCC2)cc1
inactive: [1] -7.8% | [2] -12.2% | [3] 4.55% | [4] -3.1% | [5] 40% | [6] -14.4%

O=c1c(CN(CCO)CCO)c(-c2ccccc2)sc2ccccc12
inactive: [1] -3.45% | [2] -24.6% | [3] -28.1% | [4] 13.1% | [5] -13.8% | [6] 14.7%

OCC1(OC2OC(CF)C(O)C(O)C2O)OC(CF)C(O)C1O (stereo not given)
inactive: [1] -1.1% | [2] 0.75% | [3] -5.65% | [4] -23.5% | [5] 3.3% | [6] 3.85%

COc1ccc(N=C2C(=Nc3ccc(OC)cc3)N(S(=O)(=O)c3ccccc3)C(=S)N2c2ccc(OC)cc2)cc1
inactive: [1] -11.8% | [2] -35% | [3] -35.5% | [4] -23.9% | [5] 0.2% | [6] -26.1%

c1ccc(-c2cc3nncc(-c4ccccc4)n3n2)cc1
inactive: [1] -14.9% | [2] -9.95% | [3] -7.65% | [4] 13.9% | [5] 13.3% | [6] 3.55%
